Assay results: PubChem BioAssay (Tox21)
A number with no mark means an inactive call. Results filed as inconclusive are left out. A call without a number means that no potency is given here. Activity calls are given as the source filed them. Unless noted, calls follow the shape of the full dose curve.

Assays:
[1] = Nuclear factor erythroid 2-related factor 2/antioxidant responsive element (Nrf2/ARE) small molecule agonists: luciferase reporter gene qHTS assay in human keratinocytes (AID 1919969); also: nearly all actives have a fitted effect of over 35% in size; also: potency is read from the fitted curve at half-maximal effect
[2] = target: Gonadotropin-releasing hormone receptor (Homo sapiens) (UniProt P30968); assay: Human gonadotropin-releasing hormone receptor (GnRHR) small molecule agonists, calcium flux assay in GnRHR-HEK293 cells (AID 1920063); also: nearly all actives have a fitted effect of over 35% in size
Outline: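 HEK293 cells stably expressing human GnRHR were dye-loaded for 1 h at 37 C. Compound was added in agonist mode and fluorescence (Ex/Em 480/540) recorded kinetically for 3 min. Fifteen concentrations, triplicates.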

[3] = target: KiSS-1 receptor (Homo sapiens) (UniProt Q969F8); assay: Human kisspeptin (KISS1R) small molecule agonists, calcium flux assay in KISS1R-HEK293 cells (AID 1920064; active = well fitted activation curve with a large enough effect in the repeat runs)
Outline: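 HEK293 cells stably expressing human KISS1R were loaded with calcium dye for 1 h at 37 C, then given compound; fluorescence (Ex/Em 480/540) was read kinetically for 3 min. Fifteen concentrations, triplicate.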

[4] = G protein-coupled receptor (GPCR) small molecule agonists, calcium flux assay: HEK293 wild type cell line counter screen (AID 1920065)
Outline: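 Wild-type HEK293 cells plated 18 h, loaded with calcium dye 1 h at 37 C, then compounds added in agonist mode (ATP as positive control). Kinetic fluorescence Ex/Em 480/540 recorded 3 min at 1 sec intervals; 15 concentrations, triplicate.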

[5] = p53 small molecule agonists, cell-based qHTS assay with human liver microsomes (AID 1963577);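 also: p53 response element beta-lactamase reporter cells with liver microsomes plus NADPH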
Outline: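 p53RE-bla cells; 5 h settle, 37 C/5% CO2; cpd + HLM 0.5 mg/mL + NADPH 0.5 mg/mL (final); 16 h 37 C; LiveBLAzer 2 h RT dark; fluorescence readout.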

[6] = p53 small molecule agonists, cell-based qHTS assay with rat liver microsomes (AID 1963578)
Outline: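 Rat liver microsome activation: microsomes 0.5 mg/mL, NADPH 0.5 mg/mL final; p53RE-bla cells, 16 h 37 C; LiveBLAzer readout, 2 h RT dark.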

[7] = p53 small molecule agonists, cell-based qHTS assay with human liver microsomes: qHTS cell viability counter screen (AID 1963579); also: nearly all actives have a fitted effect of over 45% in size; also: potency is read from the fitted curve at half-maximal effect
Outline: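 Luminescent CellTiter-Glo read-out, 30 min at room temperature, gauged cytotoxicity in p53RE-bla cells exposed 16 h at 37 C to DMSO-dissolved compounds with metabolic activation by human liver microsomes and NADPH, each 0.5 mg/mL final.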

[8] = p53 small molecule agonists, cell-based qHTS assay with rat liver microsomes: qHTS cell viability counter screen (AID 1963580); also: nearly all actives have a fitted effect of over 45% in size
Outline: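 HCT-116 p53RE-bla, 4,000 cells/well, 5 h pre-incubation; cpd + rat liver microsomes 0.5 mg/mL + NADPH 0.5 mg/mL (final); 16 h, 37 C; CellTiter-Glo, 30 min RT; luminescence.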

[9] = p53 small molecule agonists, cell-based qHTS assay: qHTS cell viability counter screen (AID 1963581); also: nearly all actives have a fitted effect of over 45% in size
Outline: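 p53RE-bla HCT-116 cells, compounds added 5 h after plating and incubated 16 h at 37 C. Cytotoxicity measured in the same wells as intracellular ATP by CellTiter-Glo luminescence after 30 min at room temperature.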

[10] = p53 small molecule agonists, cell-based qHTS assay (AID 1963582; active = well fitted activation curve with a large enough effect in the signal ratio in the repeat runs, not every such curve was filed as active; the % refers to the signal ratio)
Outline: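 p53RE-bla reporter cells, compounds added in DMSO after 5 h plating, incubated 16 h at 37 C. Beta-lactamase read via 2 h room-temperature LiveBLAzer B/G FRET substrate, fluorescence intensity.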

[11] = target: 5-hydroxytryptamine receptor 2A (Homo sapiens) (UniProt P28223); assay: 5-hydroxytryptamine receptor 2A (HTR2A) small molecule antagonists, cell-based qHTS assay (AID 1963586); also: nearly all actives have a fitted effect of over 45% in size
Outline: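 Antagonist-mode intracellular calcium assay: DOI (4 nM) added after 5 min compound pre-incubation at room temperature to dye-loaded HTR2A-CHO cells. Fluorescence followed for 3 min, sampled every second.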

[12] = target: 5-hydroxytryptamine receptor 2A (Homo sapiens) (UniProt P28223); assay: 5-hydroxytryptamine receptor 2A (HTR2A) small molecule agonists, cell-based qHTS assay (AID 1963587); also: nearly all actives have a fitted effect of over 30% in size; also: potency is read from the fitted curve at half-maximal effect
Outline: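 Kinetic calcium-flux fluorescence (2 min, 1 sec intervals) after compound addition in agonist mode. HTR2A-CHO cells were cultured 18 h, then dye-loaded 1 h at 37 C.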

[13] = target: Muscarinic acetylcholine receptor M1 (Homo sapiens) (UniProt P11229); assay: Cholinergic receptor muscarinic 1 (CHRM1) small molecule agonists, cell-based qHTS assay (AID 1963589); also: nearly all actives have a fitted effect of over 35% in size
Outline: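 CHO cells stably expressing human CHRM1 were loaded with calcium dye for 1 h at 37 C, then compound was added in agonist mode. Intracellular calcium fluorescence was followed kinetically at 1 s intervals. Fifteen concentrations were tested in three independent runs.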

[14] = cAMP Responsive Elements (CRE) small molecule agonists, cell-based qHTS assay (AID 1963590)
Outline: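 CRE-bla HEK 293T cells, 2,000/well in DMEM with 10% dialyzed FBS and 25 mM HEPES, pre-incubated 18 h at 37 C, then exposed to compound 3 h at 37 C. Beta-lactamase reporter read with LiveBLAzer B/G FRET substrate after 2 h at room temperature.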

[15] = cAMP Responsive Elements (CRE) small molecule antagonists, cell-based qHTS assay (AID 1963591; active = well fitted inhibition curve with a large enough effect in the signal ratio in the repeat runs, not every such curve was filed as active; the % refers to the signal ratio)
Outline: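 CRE-bla HEK293T cells plated 18 h, then given compound plus NKH477 at 0.25 uM final for 3 h at 37C. Beta-lactamase reporter read with LiveBLAzer B/G FRET substrate after 2 h at room temperature.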

[16] = target: Beta-2 adrenergic receptor (Homo sapiens) (UniProt P07550); assay: Adrenergic beta2 receptor (ADRB2) small molecule antagonists, cell-based qHTS assay (AID 1963592); also: nearly all actives have a fitted effect of over 50% in size; also: potency is read from the fitted curve at half-maximal effect
Outline: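 Cells (CHO, stable ADRB2 overexpression) incubated 18-20hr at 37C; compounds added from DMSO; agonist mix (1nM isoproterenol, 100uM IBMX, 25uM Ro-20-1724) added; 0.5hr RT; d2-cAMP and anti-cAMP-cryptate added; 1hr RT; 665/615 nm read.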

[17] = target: Beta-2 adrenergic receptor (Homo sapiens) (UniProt P07550); assay: Adrenergic beta2 receptor (ADRB2) small molecule agonists, cell-based qHTS assay (AID 1963593);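 also: CHO cells stably overexpressing human ADRB2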
Outline: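 CHO cells stably over-expressing ADRB2 were plated overnight at 37C, then dosed with compounds plus a stimulation mix containing 100uM IBMX and 25uM Ro-20-1724 for 0.5hr at room temperature. cAMP was measured by HTRF competition, 1hr.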

[18] = target: D(2) dopamine receptor (Homo sapiens) (UniProt P14416); assay: Dopamine D2 receptor (DRD2) small molecule antagonists, cell-based qHTS assay (AID 1963595; active = well fitted inhibition curve with a large enough effect in the signal ratio in the repeat runs, with a control signal flat; the % refers to the signal ratio)
Outline: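 Cells were plated and grown for 24 h at 37 °C. Ro20-1724 (0.1 mM final) went in first, then compound for 10 min. NKH477 (200 nM) with quinpirole (12 nM) followed for 30 min at RT, then HTRF detection reagents for 1 h.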

[19] = target: Muscarinic acetylcholine receptor M1 (Homo sapiens) (UniProt P11229); assay: Cholinergic receptor muscarinic 1 (CHRM1) small molecule antagonists, cell-based qHTS assay (AID 1963588); also: nearly all actives have a fitted effect of over 40% in size
Outline: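 CHRM1-CHO calcium-flux assay, antagonist mode. Cells were seeded 18 h, dye-loaded 1 h at 37 C and given compound for 5 min at RT, then acetylcholine was added at 50nM. FDSS fluorescence was read 3 min; 15 concentrations, three runs.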

[20] = target: D(2) dopamine receptor (Homo sapiens) (UniProt P14416); assay: Dopamine D2 receptor (DRD2) small molecule agonists, cell-based qHTS assay (AID 1963594); also: nearly all actives have a fitted effect of over 35% in size
Outline: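 cAMP accumulation in DRD2-HEK293 cells measured by HTRF after 1 h detection; compounds added 10 min before NKH477 (200nM […]) forskolin-analogue stimulation, 30 min at room temperature, with Ro20-1724 present at 0.1 mM final.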

Chain of KiSS-1 receptor (Homo sapiens) (Q969F8 whole entry, looked up): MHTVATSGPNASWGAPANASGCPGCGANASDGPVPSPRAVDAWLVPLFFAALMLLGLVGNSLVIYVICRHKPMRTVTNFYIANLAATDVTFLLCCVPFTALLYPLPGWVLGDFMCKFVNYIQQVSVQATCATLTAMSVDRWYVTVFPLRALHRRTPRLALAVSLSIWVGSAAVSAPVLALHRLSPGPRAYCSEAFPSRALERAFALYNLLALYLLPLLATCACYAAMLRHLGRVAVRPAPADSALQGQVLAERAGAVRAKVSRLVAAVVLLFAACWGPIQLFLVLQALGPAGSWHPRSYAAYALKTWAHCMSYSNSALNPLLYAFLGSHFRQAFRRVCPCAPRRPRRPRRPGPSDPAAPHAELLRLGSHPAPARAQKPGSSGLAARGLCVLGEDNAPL
Chain of D(2) dopamine receptor (Homo sapiens) (P14416 whole entry, looked up): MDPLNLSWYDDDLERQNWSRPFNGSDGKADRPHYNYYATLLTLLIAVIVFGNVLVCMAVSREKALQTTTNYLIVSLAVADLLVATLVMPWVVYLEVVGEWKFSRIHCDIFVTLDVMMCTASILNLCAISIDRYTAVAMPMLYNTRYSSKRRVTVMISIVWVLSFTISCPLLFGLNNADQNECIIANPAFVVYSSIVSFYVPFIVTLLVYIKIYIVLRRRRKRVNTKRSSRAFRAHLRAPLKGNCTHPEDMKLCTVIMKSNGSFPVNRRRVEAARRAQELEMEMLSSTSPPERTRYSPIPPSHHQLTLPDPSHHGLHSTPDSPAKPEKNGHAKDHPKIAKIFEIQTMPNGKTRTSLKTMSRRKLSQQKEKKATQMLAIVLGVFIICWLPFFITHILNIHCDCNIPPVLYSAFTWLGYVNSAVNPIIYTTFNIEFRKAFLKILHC
Chain of 5-hydroxytryptamine receptor 2A (Homo sapiens) (P28223 whole entry, looked up): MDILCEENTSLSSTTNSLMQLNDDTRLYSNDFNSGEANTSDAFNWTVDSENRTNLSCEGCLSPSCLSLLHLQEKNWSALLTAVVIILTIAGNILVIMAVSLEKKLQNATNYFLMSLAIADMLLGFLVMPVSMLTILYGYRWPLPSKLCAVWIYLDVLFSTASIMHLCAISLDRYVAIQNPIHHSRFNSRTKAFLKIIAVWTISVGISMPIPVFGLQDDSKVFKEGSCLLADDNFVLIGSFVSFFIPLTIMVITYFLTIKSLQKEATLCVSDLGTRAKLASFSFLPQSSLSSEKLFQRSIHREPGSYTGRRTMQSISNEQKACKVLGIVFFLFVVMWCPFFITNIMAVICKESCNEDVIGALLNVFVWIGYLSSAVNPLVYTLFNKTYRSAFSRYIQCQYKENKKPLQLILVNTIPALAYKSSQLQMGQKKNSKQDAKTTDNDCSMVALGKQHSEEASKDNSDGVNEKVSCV
Chain of Muscarinic acetylcholine receptor M1 (Homo sapiens) (P11229 whole entry, looked up): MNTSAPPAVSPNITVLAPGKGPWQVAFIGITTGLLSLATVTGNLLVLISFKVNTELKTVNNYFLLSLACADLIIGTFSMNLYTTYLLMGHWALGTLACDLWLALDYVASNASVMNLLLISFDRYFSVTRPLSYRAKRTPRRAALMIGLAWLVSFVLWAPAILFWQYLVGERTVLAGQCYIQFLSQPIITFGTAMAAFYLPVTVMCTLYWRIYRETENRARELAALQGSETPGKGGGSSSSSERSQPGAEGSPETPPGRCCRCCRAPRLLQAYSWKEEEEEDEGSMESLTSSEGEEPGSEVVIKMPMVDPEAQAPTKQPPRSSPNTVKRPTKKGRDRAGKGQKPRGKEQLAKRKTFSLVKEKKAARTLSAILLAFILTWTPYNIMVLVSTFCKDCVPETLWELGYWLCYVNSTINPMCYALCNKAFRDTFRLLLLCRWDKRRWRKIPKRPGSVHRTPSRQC
Chain of Beta-2 adrenergic receptor (Homo sapiens) (P07550 whole entry, looked up): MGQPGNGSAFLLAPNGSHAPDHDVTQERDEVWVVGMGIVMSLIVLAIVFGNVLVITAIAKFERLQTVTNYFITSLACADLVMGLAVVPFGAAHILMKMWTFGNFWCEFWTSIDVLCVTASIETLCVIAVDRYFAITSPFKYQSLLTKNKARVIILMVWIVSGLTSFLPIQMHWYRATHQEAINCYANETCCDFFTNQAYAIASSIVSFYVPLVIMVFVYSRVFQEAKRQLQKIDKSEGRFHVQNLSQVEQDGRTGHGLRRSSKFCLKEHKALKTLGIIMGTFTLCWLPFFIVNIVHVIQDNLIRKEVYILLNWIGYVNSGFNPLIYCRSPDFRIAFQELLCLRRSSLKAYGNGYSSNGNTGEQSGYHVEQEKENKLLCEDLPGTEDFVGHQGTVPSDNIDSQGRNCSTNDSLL
Chain of Gonadotropin-releasing hormone receptor (Homo sapiens) (P30968 whole entry, looked up): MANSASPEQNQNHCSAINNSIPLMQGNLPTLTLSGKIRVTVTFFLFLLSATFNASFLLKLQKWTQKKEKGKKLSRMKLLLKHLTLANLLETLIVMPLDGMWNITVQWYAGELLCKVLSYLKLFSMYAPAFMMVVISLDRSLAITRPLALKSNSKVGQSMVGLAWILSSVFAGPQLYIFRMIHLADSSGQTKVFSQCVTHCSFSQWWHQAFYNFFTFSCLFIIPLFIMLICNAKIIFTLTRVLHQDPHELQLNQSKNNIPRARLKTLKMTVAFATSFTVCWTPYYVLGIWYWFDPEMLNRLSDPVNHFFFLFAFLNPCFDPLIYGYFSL

| SMILES | Potency [1] | Potency [2] | outcome [3] | outcome [4] | Potency [5] | Potency [6] | Potency [7] | Potency [8] | Potency [9] | Potency [10] | Potency [11] | Potency [12] | Potency [13] | Potency [14] | Potency [15] | Potency [16] | Potency [17] | Potency [18] | Potency [19] | Potency [20] |
| --- | --- | --- | --- | --- | --- | --- | --- | --- | --- | --- | --- | --- | --- | --- | --- | --- | --- | --- | --- | --- |
| O=C1CCCCCCCCCCOCCCCO1 | 30.6 µM (active) | inactive | inactive | inactive | inactive | inactive | inactive | inactive | inactive | inactive | inactive | inactive | inactive | inactive | inactive | inactive | inactive | inactive |  |  |
| CCc1cccc(CC)c1NC(=O)CN(CC(=O)O)CC(=O)O | inactive | inactive | inactive | inactive | inactive | inactive | inactive | inactive | inactive | inactive | inactive | inactive | inactive | inactive | inactive | inactive |  | inactive | inactive | inactive |
| Cc1ccc(N)nc1 | inactive | inactive | inactive | inactive | inactive | inactive | inactive | inactive | inactive | inactive | inactive | inactive |  | inactive |  | inactive |  | inactive | inactive |  |
| CCCCCCc1ccc(N)cc1 | 27.3 µM (active) | inactive | inactive | inactive | inactive | inactive | inactive | inactive | inactive |  | inactive | inactive |  |  |  | inactive | inactive | inactive | inactive |  |
| COc1cc2nc(Cl)nc(N)c2cc1OC | inactive | inactive | inactive | inactive | inactive | inactive | inactive | inactive | inactive | inactive | inactive | inactive | inactive |  | inactive | inactive |  | inactive | inactive |  |
| C=CC(C)(C)O | inactive | inactive | inactive | inactive | inactive | inactive | inactive | inactive | inactive | inactive | inactive | inactive | inactive | inactive |  | inactive |  | inactive | inactive | inactive |
| CC(C)(C)NCC(O)COc1ccc(NC(=O)NC2CCCCC2)cc1 (stereo not given) | inactive | inactive | inactive | inactive | inactive | inactive | inactive | inactive | inactive | inactive | inactive |  | inactive |  | inactive | 4.73 µM (active) |  | inactive | inactive |  |
| COc1cc2c(cc1OC)C(C(C(=O)N(CCc1ccc(OC)c(OC)c1OC)CCc1ccc(OC)c(OC)c1OC)c1ccccc1)=NCC2 (stereo not given) | inactive | inactive | inactive | inactive | inactive | inactive | inactive | inactive | inactive | inactive | inactive | 12 µM (active) | inactive |  |  |  |  |  | inactive | inactive |
| Cc1ccccc1C(=O)O | inactive | inactive | inactive | inactive | inactive | inactive | inactive | inactive | inactive | inactive | inactive |  | inactive | inactive | inactive |  |  | inactive | inactive | inactive |
| CC(C=O)Cc1ccc(C(C)C)cc1 (stereo not given) | inactive | inactive | inactive | inactive | inactive | inactive | inactive | inactive | inactive | inactive | inactive | inactive | inactive | inactive | inactive |  |  | inactive | inactive | inactive |
| Nc1ccc(NC(=O)c2ccc(N)cc2)cc1 | inactive | inactive | inactive | inactive | inactive | inactive | inactive | inactive | inactive | inactive | inactive | inactive | inactive | inactive | inactive |  |  | inactive | inactive | inactive |
| CC/C=C(\C)C=O | inactive | inactive | inactive | inactive | inactive | inactive | inactive | inactive | inactive | inactive | inactive | inactive | inactive | inactive | inactive | inactive |  | inactive | inactive | inactive |
| C1CCN2C[C@@H]3C[C@@H](CN4CCCC[C@@H]34)[C@H]2C1 | inactive | inactive | inactive | inactive | inactive | inactive | inactive | inactive | inactive | inactive |  |  |  | inactive | inactive | inactive |  | inactive |  | inactive |
| O=C(O)c1cc(O)c2ccccc2c1O | 1.72 µM (active) | inactive | inactive | inactive | inactive | inactive | 8.14 µM (active) | inactive | inactive |  | inactive | inactive | inactive |  | inactive | inactive |  |  | inactive | inactive |
| CC1(C)C(=O)C(C)(C)C1=O | inactive | inactive | inactive | inactive | inactive | inactive | inactive | inactive | inactive | inactive | inactive |  | inactive | inactive | inactive | inactive |  | inactive | inactive | inactive |
